Bioassay records as filed in PubChem BioAssay.
PLK1 PBD block – qHTS for Inhibitors of PLK1-PDB (polo-like kinase 1 - polo-box domain): Primary Screen | Serine/threonine-protein kinase PLK1 (Homo sapiens), P53350 | Plk1 PBD binding of FITC phosphopeptide, fluorescence polarization | Potency, µM, for the others: max response, negative = inhibition, most hits filed as inhibitors | 360,000 compounds, 2.8% hits; also: series mostly up to about 57 µM; % is scaled to controls: 0 for no effect and ±100 for the full control effect; nearly all actives have a fitted effect of over 65% in size
Target sequence (P53350 whole entry, looked up, the tested form may be a part): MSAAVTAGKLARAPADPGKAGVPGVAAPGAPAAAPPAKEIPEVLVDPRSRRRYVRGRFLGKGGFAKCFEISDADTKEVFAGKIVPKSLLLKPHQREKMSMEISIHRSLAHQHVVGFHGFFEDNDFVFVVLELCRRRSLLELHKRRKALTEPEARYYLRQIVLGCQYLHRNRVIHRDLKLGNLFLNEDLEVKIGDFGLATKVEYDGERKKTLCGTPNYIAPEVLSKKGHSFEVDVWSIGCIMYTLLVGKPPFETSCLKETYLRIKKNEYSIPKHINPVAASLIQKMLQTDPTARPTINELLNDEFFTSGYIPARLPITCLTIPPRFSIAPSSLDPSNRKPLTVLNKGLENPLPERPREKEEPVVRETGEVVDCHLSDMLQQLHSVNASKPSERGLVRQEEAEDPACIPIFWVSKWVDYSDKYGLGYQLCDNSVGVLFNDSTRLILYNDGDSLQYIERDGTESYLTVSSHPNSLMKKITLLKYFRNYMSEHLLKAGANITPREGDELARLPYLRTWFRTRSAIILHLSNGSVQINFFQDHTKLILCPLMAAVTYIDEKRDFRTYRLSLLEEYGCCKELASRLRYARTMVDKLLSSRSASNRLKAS
HP1b binding inh – HTS for Inhibitors of HP1-beta Chromodomain Interactions with Methylated Histone Tails; AID 540317, 2011; AlphaScreen HP1-beta / biotin-H3K9me3 peptide binding; Potency, µM (top dose mostly 114 µM), for inactives: top-dose activity change, negative = inhibition, usual class: inhibitors; Chromobox protein homolog 1 (Homo sapiens), P83916; 390,000 compounds, 0.56% hits; also: nearly all actives have a fitted effect of over 70% in size
Target sequence (P83916 whole entry, looked up): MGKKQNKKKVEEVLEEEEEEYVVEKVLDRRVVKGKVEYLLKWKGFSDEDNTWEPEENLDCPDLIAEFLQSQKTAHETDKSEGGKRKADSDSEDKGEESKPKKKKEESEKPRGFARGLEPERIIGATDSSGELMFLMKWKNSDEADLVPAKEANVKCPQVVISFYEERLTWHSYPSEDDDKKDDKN
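HP1-beta protein (50 nM final) preincubated 30 min at room temperature with biotinylated H3(1-18)K9me3 peptide (50 nM) in PBS pH 7.4, 0.01% Tween-20, then compound added for 30 min. AlphaScreen streptavidin donor/nickel chelate acceptor beads (10 ug/mL final), 30 min dark, luminescence read.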
G9a inh – qHTS Assay for Inhibitors of Histone Lysine Methyltransferase G9a. Histone-lysine N-methyltransferase EHMT2 (Homo sapiens), Q96KQ7. G9a H3K9 monomethylation, AlphaScreen, 2 h. Potency, µM (top dose mostly 102 µM), inactives show at the top dose activity, negative = inhibition, most hits filed as inhibitors. 350,000 compounds, 8.8% hits; also: % is scaled to controls: 0 for no effect and ±100 for the full control effect; nearly all actives have a fitted effect of over 75% in size
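Methyltransferase reactions run at room temperature for 2 h (20 nM enzyme, 500 nM biotin-H3K9 peptide, 20 uM SAM) after a 15 min compound preincubation; product detected by AlphaScreen beads and anti-H3K9me1 antibody.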
BAZ2B block – qHTS Assay for Inhibitors of BAZ2B; Bromodomain adjacent to zinc finger domain protein 2B (Homo sapiens), Q9UIF8; AlphaScreen BAZ2B-H3K14Ac peptide displacement; Potency, µM (top dose mostly 114 µM), for the others: at the highest dose activity change, negative = inhibition, usual class: inhibitors; 360,000 compounds, 4.4% hits; also: % is scaled to controls: 0 for no effect and ±100 for the full control effect; nearly all actives have a fitted effect of over 60% in size
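Complex of BAZ2B and biotin-H3K14Ac (50 nM apiece) forms over 30 min at RT, then faces library compounds up to 110 uM for another 30 min; AlphaScreen beads added, 20 min dark incubation, luminescence read.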
VDR inh – Inhibitors of the vitamin D receptor (VDR): qHTS; Vitamin D3 receptor (Homo sapiens), P11473; VDR-SRC2-3 peptide fluorescence polarization, 2 h; Potency, µM, for the others: max response, negative = inhibition, most hits filed as inhibitors; 400,000 compounds, 0.93% hits; also: % is scaled to controls: 0 for no effect and ±100 for the full control effect
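Reagent solutions, kept cold and dark, are dispensed first; compounds are then pinned in at 23 nl, plates briefly spun, and incubated 2 h at ambient temperature. Inhibition of VDR–SRC2-3 peptide binding is read by fluorescence polarization.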
JMJD2A Tudor inh – qHTS Assay for Inhibitors of JMJD2A-Tudor Domain; AlphaScreen JMJD2A-Tudor / H3K4me3 peptide binding; AID 504339, 2011; Potency, µM (highest dose often 114 µM), for inactives: at the top dose activity change, negative = inhibition, usual class: inhibitors; 390,000 compounds, 4.4% hits; also: % is scaled to controls: 0 for no effect and ±100 for the full control effect; nearly all actives have a fitted effect of over 50% in size
An asterisk follows results filed as active; ? = inconclusive; . = not tested or not shown; ! = a repeat was not active; [ ] = another dose, or the depositor's remark. Rows were chosen to be rich in hits. Some 11% of all compounds tested hit in one or more screens of this group. Calls follow the shape of the dose curve; as a rule, active = well fitted curve in the direction sought with a large enough effect; inconclusive = small, poorly fitted or top-dose-only effect, or another doubt; inactive = no such curve, though single readings can be large; an effect the other way counts as inactive or inconclusive. Potency is read from the fitted curve at half-maximal effect.

SMILES	PLK1 PBD block	HP1b binding inh	G9a inh	BAZ2B block	VDR inh	JMJD2A Tudor inh
CCN(CC)CCNC(=O)C(=O)NCC(c1ccc2c(c1)OCO2)N1CCOCC1 (stereo not drawn)	.	10.7%[57 µM]	6.6%[59 µM]	2.6%	0.5%	-8.1%
CCOC(=O)CNNC(=O)Nc1ccc(Cl)c(Cl)c1	-5.1%	32.9%	26.1%	-0.4%	-23.0%	-7.0%
CC(=O)Nc1cnc(-c2cccc(C(=O)N3CCOCC3)c2)cn1	-3.9%	.	.	.	.	.
CC1CCC2C(C1)Nc1c(C(=O)O)cccc1C2(C)C (stereo not drawn)	-26.4%	23.4%	.	79.4µM*	-14.0%	-28.2%
NS(=O)(=O)c1ccc(NC(=O)CCCCC(=O)Nc2ccc(S(N)(=O)=O)cc2)cc1	-9.7%	63.3%	8.6%	-3.2%	7.2%	89.1µM*
CN1C(=O)/C(=C/C=C2\SCCN2C)N(C)C1=S	40.0%	?	39.8µM*	-34.6%	14.3%	-22.3%
CCc1cc2c(NCc3ccco3)ncnc2s1	?	5.0%	44.7µM*	56.2µM*	-16.4%	?
CC1CCCN(CCCNC(=O)c2cc(Sc3ccc(F)cc3)nc3ccccc23)C1 (stereo not drawn)	.	11.2%	-6.4%[59 µM]	-5.4%	7.1%	-19.0%
O=C(c1ccco1)N1CCN(C/C=C/c2ccccc2)CC1	29.9µM*	-0.4%	56.2µM*	3.9%	-10.2%	-13.7%[11.4 µM]
Cc1ccccc1CNC(=O)CN1CCSc2ccccc21	.	-2.8%[57 µM]	-32.0%[59 µM]	?	-0.2%	?
Cc1cnc(NC(=O)c2cncc(Br)c2)s1	-7.7%	47.1%	0.0%	-11.4%	2.4%	-2.1%
Cc1cccc(-n2nnnc2S(C)(=O)=O)c1	.	75.9%	-8.0%[59 µM]	-2.3%	?	-14.9%
COc1ccc(/C=N/N2CCN(Cc3ccccc3)CC2)cc1	4.9%	?	-9.5%[59 µM]	?	-8.2%	?
CCCC(CCC)C(=O)Nc1cc(-c2cn3cccnc3n2)ccc1OC	.	16.9%[57 µM]	5.3%[59 µM]	5.5%	-0.2%	0.0%
Cc1cc(C)c2cc(C(=O)N3CCc4ccccc4C3)[nH]c2c1	-14.4%	0.1%	?	-23.6%	9.2%	-12.3%
COc1cccc2c(=S)c(CCC(C)=O)c(C)[nH]c12	?	?	1.58µM*	-7.6%	-6.1%	10µM*
C#CCOCCOCCOCCNc1nc(N2CCN(C(=O)[C@H](CC(N)=O)n3cc([C@@H](N)C(C)C)nn3)CC2)nc(N2CCN(C(=O)[C@H](CC(N)=O)n3cc([C@@H](N)C(C)C)nn3)CC2)n1	-1.7%	36.6%	.	.	-12.1%	25.1µM*
O=C(O)C(O)Cc1c[nH]c2ccccc12 (stereo not drawn)	-11.6%	12.1%	-13.2%	-4.9%	-18.2%	-20.4%
CCCCn1c(N)c(N(CCC(C)C)C(=O)c2ccc([N+](=O)[O-])s2)c(=O)[nH]c1=O	-10.1%	-5.2%	79.4µM*	6.5%	-14.8%	-21.3%
CCc1nnc2c(NCCc3ccc(OC)c(OC)c3)nc3ccccc3n12	26.7µM*	9.9%	4.1%	?	?	31.6µM*!
COc1ccc(CCNC(=O)CCCCCNc2nc(=S)[nH]c3ccccc23)cc1OC	-17.0%	46.4%	?	?	-11.8%	-22.3%
COc1ccc(N2CCN(C(=O)COc3ccc(Cl)cc3Cl)CC2)cc1	-7.3%	-16.1%	6.31µM*	?	20.4%	?
C=CCNC(=S)Nc1ccc(Cl)cc1	13.4µM*	16.9%	24.4%	-5.4%	-0.6%	-4.5%[11.4 µM]
O=C(NCC(=O)N1CCN(c2ccccc2)CC1)c1ccco1	-9.3%	12.0%	13.0%	-3.1%	6.7%	-4.6%
CC(=O)N1CCN(S(=O)(=O)c2cccc(C(=O)OCc3ccc(C(C)(C)C)cc3)c2)CC1	-4.3%	17.9%	?	1.1%	-24.2%	-13.1%
SMILES	PLK1 PBD block	HP1b binding inh	G9a inh	BAZ2B block	VDR inh	JMJD2A Tudor inh
Cc1cccc(Cn2nnc3c(=O)[nH]c(C4CCN(C(=O)c5ccc(F)cc5)CC4)nc32)c1	.	43.2%	3.8%[59 µM]	-5.9%	-0.4%	-2.8%
CCOc1nc(-c2ccccc2Cl)ccc1C#N	-5.2%	225.2%	77.0%[59 µM]	247.0%	1.8%	191.5%
O=C(Cn1nc(C(=O)O)c2ccccc2c1=O)NCc1ccco1	21.2µM*	?	-44.6%	.	-21.4%	-11.3%[11.4 µM]
Cc1occc1C(=O)Nc1cccc2ccccc12	-6.3%	4.8%	11.2µM*	-30.9%	5.3%	-15.5%
COCCN1C(=O)C(=O)/C(=C(/O)c2ccc(S(=O)(=O)N3CCOCC3)cc2)C1c1cccc(OC)c1 (stereo not drawn)	-9.0%	47.0%	70.8µM*	-3.7%[57.1 µM]	2.7%	-14.9%
CCN(C(=O)Cn1ncc2c(=O)oc3ccccc3c21)c1ccccc1F	.	16.2%	-18.1%[59 µM]	.	-19.2%	-4.7%
COc1ccc(S(=O)(=O)C(C#N)c2nc3ccccc3nc2N2CCCC(C)C2)cc1 (stereo not drawn)	?	?	?	44.7µM*	5.2%	?
Cc1c(C(=O)N2CCN(c3ccccc3)CC2)sc2nc3n(c(=O)c12)CCC3	-15.6%	10.7%	18.8%	-12.2%	-2.1%	-15.9%
O=C(Nc1ccc(Br)cn1)c1cccc(C(=O)Nc2ccc(Br)cn2)c1	-14.5%	62.7%	20.1%	-1.1%	7.1%	89.1µM*
COc1ccc(NC(=O)Nc2cccc(C(F)(F)F)c2)cn1	-6.1%	12.6%	14.2%	-10.8%	6.2%	-6.2%
N#Cc1ncc(Cc2ccccc2)nc1C#N	-7.3%	12.7%	50.1µM*	?	79.4µM*	-32.6%
Cc1[nH]nc2c1C(c1ccccc1)C1=C(CC(C)(C)CC1=O)N2 (stereo not drawn)	-3.9%	58.0%	-43.2%	-4.8%	-3.1%	-4.3%
COc1ccc(CN(C)C2c3ccccc3-c3ccccc32)cc1	-9.1%	46.6%	5.3%	17.7%	-12.0%	-5.1%
COc1ccc(-n2nc3c(N4CCC(C(=O)NCc5cccc(C)c5)CC4)nnc(C)c3c2C)cc1	-14.6%	31.2%	.	0.4%	-1.3%	-7.8%
Cc1ccc2c(c1)NC(=O)C(CC(=O)NCCCN1CCCCC1)O2 (stereo not drawn)	-7.2%	28.4%	-25.7%	5.4%	-2.3%	-20.4%
O=C(Nc1ncn[nH]1)c1ccccc1O	0.4%	42.3%	-0.1%[59 µM]	79.4µM*	5.7%	-27.0%
C=CCn1c(=O)c2ccccc2n2c(SCc3nc4ccccc4s3)nnc12	-0.8%	52.5%	12.6µM*	-13.8%	16.5%	-5.2%
O=C(NC(=S)N1CCN(C/C=C/c2ccccc2)CC1)c1ccco1	-8.4%	10.2%	44.7µM*	-34.1%	-15.0%	-20.5%
COc1ccccc1CN(Cc1ccco1)c1cnc(S(C)(=O)=O)nc1C(=O)Nc1cc(C)ccc1C	.	1.3%	?	-38.9%	5.1%	?
CCN1/C(=C2\SC(=S)N(Cc3ccccc3)C2=O)Sc2ccccc21	-2.4%	56.7%	17.8%[59 µM]	1.8%	-13.8%	1.9%
